Experimental data: PubChem BioAssay (NCI)
Compounds without any hit were thinned out: in the full panel of roughly 79,000, 15% have a hit. Calls of active or inactive are those of the source. Cut-off read from the data, not from the text of the source: active = growth inhibition above about 70%; inactive = the rest.

Columns and labels:
[1] = NCI Yeast Anticancer Drug Screen. Data for the wt1 strain (AID 149);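 note: 0% = growth of vehicle-treated wt1 cultures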; conditions: S. cerevisiae wt1 strain (SPY 50644) growth inhibition, stronger effect = higher value
How it was run: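 Growth inhibition read against vehicle controls after compound exposure of the wt1 yeast strain.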

[2] = NCI Yeast Anticancer Drug Screen. Data for the rad50EPP+ strain (AID 151);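 note: 0% = growth of vehicle-treated control cultures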; conditions: S. cerevisiae rad50 mutant strain, stronger effect = higher value
How it was run: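 Measured: growth inhibition of rad50EPP+ yeast. Reference: vehicle-treated controls. Screen uses strains with defined genetic alterations in DNA damage repair or cell cycle control.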

[3] = NCI Yeast Anticancer Drug Screen. Data for the rad50 strain (AID 155);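 note: 0% = growth of vehicle-only cultures of the same strain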; conditions: S. cerevisiae rad50 strain growth inhibition, stronger effect = higher value
How it was run: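 Readout: growth inhibition relative to vehicle-treated cultures. Compound exposure was carried out in a genetically defined yeast strain deficient in DNA damage repair.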

[4] = NCI Yeast Anticancer Drug Screen. Data for the mec2-1 strain (AID 157); conditions: S. cerevisiae mec2-1 strain, stronger effect = higher value
How it was run: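 Compounds were applied to mec2-1 yeast cells. Their growth was then compared with that of vehicle-treated cultures to give growth inhibition.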

[5] = NCI Yeast Anticancer Drug Screen. Data for the rad14 strain (AID 159);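 note: 0% = growth of vehicle-treated control cultures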; conditions: S. cerevisiae rad14 strain growth inhibition, stronger effect = higher value
How it was run: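 Growth inhibition vs vehicle controls; genetically altered yeast strain (DNA damage repair defect) treated with test compounds.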

[6] = NCI Yeast Anticancer Drug Screen. Data for the sgs1 mgt1 strain (AID 161);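 note: 0% = growth of cultures given vehicle only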; conditions: S. cerevisiae sgs1 mgt1 strain, stronger effect = higher value
How it was run: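 Growth of a repair-deficient yeast mutant was monitored after compound treatment and expressed as inhibition relative to vehicle-treated cultures.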

[7] = NCI Yeast Anticancer Drug Screen. Data for the cln2 rad14 strain (AID 165);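 note: 0% = growth equal to vehicle treated cultures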; conditions: S. cerevisiae cln2 rad14 strain, stronger effect = higher value
How it was run: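 Strain: cln2 rad14 yeast, altered in cell cycle control and DNA damage repair. Read-out: growth inhibition vs vehicle.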

[8] = NCI Yeast Anticancer Drug Screen. Data for the bub3 strain (AID 167); conditions: S. cerevisiae bub3 mutant strain, stronger effect = higher value
How it was run: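 Readout: yeast growth inhibition, expressed relative to vehicle-only wells. The test organism is a mutant strain from a panel with lesions in DNA repair or checkpoint genes.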

[9] = NCI Yeast Anticancer Drug Screen. Data for the mlh1 strain (AID 171);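 note: 0% = growth of vehicle-treated control cultures of the same strain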; conditions: S. cerevisiae mlh1 strain growth inhibition, stronger effect = higher value
How it was run: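 Test agents were incubated with yeast bearing a defined DNA damage repair or cell cycle control alteration; values are growth inhibition normalised to vehicle-treated cultures.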

[10] = NCI Yeast Anticancer Drug Screen. Data for the sgs1 strain (AID 173);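 note: 0% = growth of vehicle-only control cultures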; conditions: S. cerevisiae sgs1 mutant, stronger effect = higher value
How it was run: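 Strain with an altered DNA repair or cell cycle pathway exposed to compound. Growth then measured. Value = inhibition versus vehicle control.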

[11] = NCI Yeast Anticancer Drug Screen. Data for the mlh1 rad18 strain (AID 175); conditions: S. cerevisiae mlh1 rad18 strain growth inhibition, stronger effect = higher value
How it was run: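 A repair-deficient yeast strain is exposed to test compound, and growth is scored relative to vehicle-treated controls.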

[12] = NCI Yeast Anticancer Drug Screen. Data for the rad18 strain (AID 177); conditions: S. cerevisiae rad18 mutant growth inhibition, stronger effect = higher value
How it was run: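 DNA-repair-defective yeast; compound treatment; growth inhibition scored against vehicle.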

[13] = NCI Yeast Anticancer Drug Screen. Data for the mgt1 strain (AID 153); conditions: S. cerevisiae mgt1 mutant growth inhibition, stronger effect = higher value
How it was run: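 Compounds were applied to mgt1 mutant yeast, and growth was then compared against vehicle-treated control cultures to give percent inhibition.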

[14] = NCI Yeast Anticancer Drug Screen. Data for the CLN2oe strain (AID 163);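 note: 0% = growth of vehicle-only control cultures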; conditions: S. cerevisiae CLN2oe strain, stronger effect = higher value
How it was run: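 Cells of an engineered yeast line with disturbed cell-cycle regulation are treated with compound. Inhibition of growth is then calculated relative to the vehicle-treated reference.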

[15] = NCI Yeast Anticancer Drug Screen. Data for the wt2 strain (AID 169);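 note: 0% = growth of vehicle-treated yeast cultures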; conditions: S. cerevisiae wt2 strain growth inhibition, stronger effect = higher value
How it was run: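 Growth of compound-treated yeast is measured and expressed as inhibition relative to vehicle-only controls.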

[16] = at 5.0 µM (retest, dose inferred, filed as 0.5)
[17] = at 50.0 µM (retest, dose inferred, filed as 5.0)

Measured: growth inhibition

CC(C)(O)c1ccccc1C(c1ccccc1)c1ccccc1
active: [3]; [17] 85% | [6]; [17] 88% | [7]; [17] 80% | [8]; [17] 86% | [11]; [17] 92%
inactive: [1]; at 1.2 µM 0% | [1]; at 3.7 µM -1% | [1]; at 11.0 µM 5% | [1]; at 33.0 µM -3% | [1]; at 100.0 µM 4% | [2]; at 1.2 µM -5% | [2]; at 3.7 µM -4% | [2]; at 11.0 µM 5% | [2]; at 33.0 µM -1% | [2]; at 100.0 µM 4% | [3]; at 1.2 µM -2% | [3]; at 3.7 µM 3% | [3]; [16] 53% | [3]; at 11.0 µM 4% | [3]; at 33.0 µM 6% | [3]; at 50.0 µM 18.6% | [3]; at 100.0 µM 7% | [4]; at 1.2 µM -2% | [4]; at 3.7 µM 0% | [4]; [16] -5% | [4]; at 11.0 µM -2% | [4]; at 33.0 µM 1% | [4]; [17] 42% | [4]; at 50.0 µM 9.35% | [4]; at 100.0 µM 5% | [5]; at 1.2 µM 0% | [5]; at 3.7 µM 0% | [5]; at 11.0 µM 0% | [5]; at 33.0 µM 3% | [5]; at 100.0 µM 10% | [6]; [16] 25% | [6]; at 50.0 µM 17% | [7]; [16] 17% | [7]; at 50.0 µM -1% | [8]; at 1.2 µM -2% | [8]; at 3.7 µM -2% | [8]; [16] 29% | [8]; at 11.0 µM -4% | [8]; at 33.0 µM -2% | [8]; at 50.0 µM 7.9% | [8]; at 100.0 µM 4% | [9]; at 1.2 µM -3% | [9]; at 3.7 µM -3% | [9]; at 11.0 µM -2% | [9]; at 33.0 µM 0% | [9]; at 100.0 µM 9% | [10]; at 1.2 µM -6% | [10]; at 3.7 µM 20% | [10]; at 11.0 µM -14% | [10]; at 33.0 µM -5% | [10]; at 100.0 µM 1% | [11]; [16] 59% | [11]; at 50.0 µM 10.9% | [12]; at 1.2 µM -2% | [12]; at 3.7 µM 1% | [12]; at 11.0 µM 1% | [12]; at 33.0 µM 3% | [12]; at 100.0 µM 15%

COc1cc([C@@H]2c3cc4c(cc3[C@@H](OC3OC5COC(C)OC5C(O)C3O)[C@H]3COC(=O)[C@H]23)OCO4)cc(OC)c1O (some centres undefined)
active: [3]; at 100.0 µM 89%
inactive: [1]; at 1.2 µM -1% | [1]; at 3.7 µM -2% | [1]; at 11.0 µM -2% | [1]; at 33.0 µM -1% | [1]; at 100.0 µM -13% | [2]; at 1.2 µM -9% | [2]; at 3.7 µM -3% | [2]; at 11.0 µM 2% | [2]; at 33.0 µM 9% | [2]; at 100.0 µM 23% | [13]; at 1.2 µM -4% | [13]; at 3.7 µM -4% | [13]; at 11.0 µM -2% | [13]; at 33.0 µM 0% | [13]; at 100.0 µM 0% | [3]; at 1.2 µM 0% | [3]; at 3.7 µM 4% | [3]; at 11.0 µM 20% | [3]; at 33.0 µM 61% | [3]; at 50.0 µM 11.6% | [4]; at 1.2 µM -3% | [4]; at 3.7 µM 0% | [4]; at 11.0 µM 4% | [4]; at 33.0 µM 2% | [4]; at 50.0 µM 11.6% | [4]; at 100.0 µM 4% | [5]; at 1.2 µM -2% | [5]; at 3.7 µM -2% | [5]; at 11.0 µM 3% | [5]; at 33.0 µM 2% | [5]; at 100.0 µM 12% | [6]; at 50.0 µM 13.8% | [14]; at 1.2 µM -2% | [14]; at 3.7 µM -6% | [14]; at 11.0 µM -4% | [14]; at 33.0 µM -4% | [14]; at 100.0 µM -6% | [7]; at 50.0 µM 11.3% | [8]; at 1.2 µM -7% | [8]; at 3.7 µM -8% | [8]; at 11.0 µM 0% | [8]; at 33.0 µM -12% | [8]; at 50.0 µM 4.5% | [8]; at 100.0 µM -5% | [15]; at 1.2 µM -3% | [15]; at 3.7 µM -2% | [15]; at 11.0 µM -4% | [15]; at 33.0 µM -3% | [15]; at 100.0 µM 3% | [9]; at 1.2 µM -4% | [9]; at 3.7 µM -3% | [9]; at 11.0 µM -1% | [9]; at 33.0 µM 0% | [9]; at 100.0 µM 7% | [10]; at 1.2 µM -3% | [10]; at 3.7 µM -3% | [10]; at 11.0 µM 1% | [10]; at 33.0 µM 5% | [10]; at 100.0 µM 16% | [11]; at 50.0 µM 64.8% | [12]; at 1.2 µM -4% | [12]; at 3.7 µM -2% | [12]; at 11.0 µM -2% | [12]; at 33.0 µM 6% | [12]; at 100.0 µM 18%
